Results filed as inconclusive are left out. Calls of active or inactive are those of the source. Unless noted, the call rests on the fitted dose curve; in most records, active means well fitted curve in the direction sought with a large enough effect in the repeat runs; inconclusive means weak or mixed curves; inactive means no such curve, though single readings can be large; an effect the other way counts as inactive or inconclusive.
Key:
[1] = qHTS assay for small molecules that induce genotoxicity in human embryonic kidney cells expressing luciferase-tagged ATAD5 (AID 651632); further: nearly all actives have a fitted effect of over 15% in size
In short: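 A rise in luciferase signal from ATAD5-tagged HEK293T cells marks genetic stress. Cells were exposed to compounds for 16 hr at 37C, 5% CO2, then luciferase was quantified after a 30 min room-temperature incubation with Amplite.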

[2] = qHTS assay for small molecule agonists of the p53 signaling pathway - cell viability (AID 651633; calls by dose curve; further: series mostly up to about 83 µM; nearly all actives have a fitted effect of over 30% in size)
In short: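 p53RE-bla cells were treated with compound for 16 hours at 37 C. Cytotoxicity was then measured as CellTiter-Glo luminescence after 30 min at room temperature.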

[3] = qHTS assay for small molecules that induce genotoxicity in human embryonic kidney cells expressing luciferase-tagged ATAD5 - cell viability (AID 651634; calls by dose curve; further: nearly all actives have a fitted effect of over 25% in size; further: potency means the concentration at half of the fitted maximal effect)
In short: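 Cytotoxicity counter-readout: after 15.5 hr compound treatment at 37C, live-cell protease activity in ATAD5-luciferase HEK293T cells measured by CellTiter-Fluor fluorescence, 30 min development at 37C.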

[4] = qHTS assay for small molecule disruptors of the mitochondrial membrane potential - cell viability (AID 720634; calls by dose curve;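 further: human HepG2 liver cancer cells; series mostly up to about 83 µM; nearly all actives have a fitted effect of over 20% in size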)
In short: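 Cytotoxicity was quantified from ATP content by CellTiter-Glo luminescence in the same wells as the MMP dye read-out. HepG2 (2,000 cells/well) were plated overnight and exposed to compounds for 1 hr at 37 C.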

[5] = qHTS assay for small molecule disruptors of the mitochondrial membrane potential (AID 720635); further: potency means the concentration at half of the fitted maximal effect
In short: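 HepG2 cells exposed to compound 1 hr at 37C, then Mito-MPS dye 30 min. Ratio read of aggregate (540/590 nm) versus monomer (490/535 nm) fluorescence.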

[6] = qHTS assay to test for compound auto fluorescence at 590 nm (red) in HepG2 cells (AID 720674)
In short: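 HepG2 cells, 2,000 per well in MEM with 10% FBS, attached overnight at 37 C, then got 23 nL compound or DMSO. After 1 hr at 37 C, 5% CO2, red fluorescence was read at 540/590 nm against Rose Bengal sodium as reference.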

[7] = qHTS assay to test for compound auto fluorescence at 590 nm (red) in HEK293 cells (AID 720679)
In short: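 Autofluorescence equivalency to Rose Bengal sodium, 540/590nm, in HEK293 cells exposed overnight to 23 nL compound per well.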

[8] = qHTS assay to test for compound auto fluorescence at 535 nm (green) in HEK293 cells (AID 720680)
[9] = qHTS assay to test for compound auto fluorescence at 460 nm (blue) in HEK293 cell free culture (AID 720681)
In short: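 Compounds were added to cell-free DMEM with 10% FBS and fluorescence read directly. The blue channel used 405 nm excitation and 460 nm emission, with triamterene as the reference fluorophore.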

[10] = qHTS assay to test for compound auto fluorescence at 535 nm (green) in HEK293 cell free culture (AID 720682)
In short: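 Compounds were pin-transferred into cell-free DMEM with 10% FBS, and green fluorescence was read at excitation 485 nm and emission 535 nm. Intensities were expressed as fluorescein-equivalent values.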

[11] = qHTS assay to test for compound auto fluorescence at 590 nm (red) in HEK293 cell free culture (AID 720683)
In short: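 Cell-free wells of DMEM with 10% FBS received compound, and intrinsic fluorescence was read at excitation/emission 540/590 nm. Values expressed as equivalence to Rose Bengal sodium.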

[12] = qHTS assay to test for compound auto fluorescence at 590 nm (red) in HepG2 cell free culture (AID 720684)
In short: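 Rose Bengal sodium served as the reference for red signal. Test compounds were dispensed into serum-containing MEM (10% FBS) without cells, and plates were read at 540/590 nm.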

[13] = qHTS assay to test for compound auto fluorescence at 460 nm (blue) in HepG2 cell free culture (AID 720685)
In short: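 Cell-free plates of MEM plus 10% FBS received 23 nL compound or DMSO vehicle; blue-channel (405/460 nm) intensity scored against triamterene as reference fluorophore.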

[14] = qHTS assay to test for compound auto fluorescence at 535 nm (green) in HepG2 cell free culture (AID 720686)
[15] = target: Glucocorticoid receptor (Homo sapiens) (UniProt P04150); experiment: qHTS assay to identify small molecule agonists of the glucocorticoid receptor (GR) signaling pathway (AID 720691; active means well fitted activation curve with a large enough effect in the signal ratio in the repeat runs, not every such curve was filed as active; the % refers to the signal ratio)
In short: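 Agonist-mode qHTS in HeLa cells stably expressing a glucocorticoid-response-element beta-lactamase reporter. Fluorescence intensity read with FRET substrate (2 h, room temperature) after 18 h compound treatment at 37 C.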

[16] = qHTS assay to test for compound auto fluorescence at 535 nm (green) in HepG2 cells (AID 720675)
[17] = qHTS assay to test for compound auto fluorescence at 460 nm (blue) in HEK293 cells (AID 720678)
In short: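 Auto fluorescence in the blue band was quantified as triamterene equivalency. HEK293 cells were seeded at 2,000/well, dosed after a 4-5 hr attachment, and kept overnight at 37C before the 405/460 nm reading.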

[18] = target: Glucocorticoid receptor (Homo sapiens) (UniProt P04150); experiment: qHTS assay to identify small molecule antagonists of the glucocorticoid receptor (GR) signaling pathway (AID 720692; active means well fitted inhibition curve with a large enough effect in the signal ratio in the repeat runs, not every such curve was filed as active; the % refers to the signal ratio)
In short: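 Inhibition of dexamethasone-driven (5 nM final) beta-lactamase expression was measured in GRE-reporter HeLa cells over 18 h at 37C. Fluorescence was read after 2 h with the B/G FRET substrate at room temperature.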

[19] = qHTS assay to test for compound auto fluorescence at 460 nm (blue) in HepG2 cells (AID 720687)
In short: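 HepG2 cells in MEM with 10% FBS, attached overnight at 37 C, were exposed to compound or DMSO for 1 hr at 37 C, 5% CO2. Blue fluorescence was read at 405/460 nm, with triamterene as reference fluorophore.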

[20] = qHTS assay for small molecule agonists of the p53 signaling pathway (AID 651631; calls by dose curve; further: nearly all actives have a fitted effect of over 15% in size)
In short: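 Readout was fluorescence from the LiveBLAzer FRET substrate, applied for 2 h at room temperature after 16 h compound exposure at 37 °C. Cells were the p53RE-bla HCT-116 line, with beta-lactamase driven by p53 response elements.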
On the % scale 0 is the no-effect control and ±100 the full control effect.

Sequence of Glucocorticoid receptor (Homo sapiens) (P04150 whole entry, looked up): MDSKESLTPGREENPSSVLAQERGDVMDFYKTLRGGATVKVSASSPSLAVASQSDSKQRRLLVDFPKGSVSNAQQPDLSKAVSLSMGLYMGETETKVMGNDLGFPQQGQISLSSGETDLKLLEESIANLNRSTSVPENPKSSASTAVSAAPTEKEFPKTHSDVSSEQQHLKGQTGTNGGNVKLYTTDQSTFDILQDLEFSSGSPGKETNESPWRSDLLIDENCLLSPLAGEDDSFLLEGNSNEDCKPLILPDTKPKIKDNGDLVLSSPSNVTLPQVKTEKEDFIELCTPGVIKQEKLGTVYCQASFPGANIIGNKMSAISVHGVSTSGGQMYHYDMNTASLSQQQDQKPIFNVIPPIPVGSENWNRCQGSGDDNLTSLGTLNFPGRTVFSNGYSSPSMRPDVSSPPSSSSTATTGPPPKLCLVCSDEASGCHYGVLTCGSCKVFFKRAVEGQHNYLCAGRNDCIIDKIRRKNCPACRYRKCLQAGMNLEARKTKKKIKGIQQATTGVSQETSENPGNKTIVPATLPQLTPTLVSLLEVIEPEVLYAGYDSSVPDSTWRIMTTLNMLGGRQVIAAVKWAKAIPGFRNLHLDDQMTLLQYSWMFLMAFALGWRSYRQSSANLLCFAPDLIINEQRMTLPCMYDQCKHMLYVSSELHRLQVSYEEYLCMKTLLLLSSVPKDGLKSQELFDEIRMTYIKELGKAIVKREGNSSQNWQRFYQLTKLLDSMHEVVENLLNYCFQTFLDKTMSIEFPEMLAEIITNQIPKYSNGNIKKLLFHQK

O=CN(CCO)CCO
inactive: Potency [1] | Potency [2] | Potency [3] | outcome [4] | Potency [5] | outcome [6] | outcome [7] | outcome [8] | outcome [9] | outcome [10] | outcome [11] | outcome [12] | outcome [13] | outcome [14] | Potency [15]

N[C@H](C(=O)O)[C@@H](O)c1ccc(O)c(O)c1
inactive: Potency [1] | Potency [2] | Potency [3] | outcome [4] | outcome [6] | outcome [16] | outcome [17] | outcome [7] | outcome [8] | outcome [10] | outcome [11] | outcome [12] | outcome [13] | outcome [14] | Potency [15] | Potency [18]
active: Potency [5] 26.6 µM

NC(CCC(=O)O)C(=O)O (configuration not stated)
inactive: Potency [1] | Potency [2] | Potency [3] | outcome [4] | Potency [5] | outcome [6] | outcome [16] | outcome [17] | outcome [7] | outcome [8] | outcome [9] | outcome [10] | outcome [11] | outcome [12] | outcome [13] | outcome [14] | outcome [19] | Potency [15] | Potency [18]

COc1ccnc(CS(=O)c2nc3cc(OC(F)F)ccc3[nH]2)c1OC (configuration not stated)
inactive: Potency [1] | Potency [2] | Potency [3] | outcome [4] | Potency [5] | outcome [16] | outcome [17] | outcome [7] | outcome [8] | outcome [10] | outcome [11] | outcome [12] | outcome [13] | outcome [14] | outcome [19] | Potency [15] | Potency [18]

C[N+]12CCC(CC1)C(OC(=O)C(O)(c1ccccc1)c1ccccc1)C2 (configuration not stated)
inactive: Potency [1] | Potency [2] | Potency [3] | outcome [4] | Potency [5] | fluorescence, relative to Rose Bengal [6] 0.0225% [at 18.6 µM] | fluorescence, % of fluorescein control [16] -0.0019% [at 18.6 µM] | fluorescence, % of triamterene [17] 0.0716% [at 18.6 µM] | fluorescence, % of fluorescent control [7] -0.175% [at 18.6 µM] | fluorescence, % of fluorescein [8] 0.041% [at 18.6 µM] | activity change [10] 0.0169% [at 18.6 µM] | fluorescence, % of fluorescent control [11] 0.0635% [at 18.6 µM] | fluorescence, % of Rose Bengal [12] 0.213% [at 18.6 µM] | fluorescence, % of fluorescent control [13] -0.0875% [at 18.6 µM] | fluorescence, % of fluorescein control [14] -0.0194% [at 18.6 µM] | fluorescence, % of fluorescent control [19] 0.0552% [at 18.6 µM] | Potency [15]

NC(=O)Cc1cccc2ccccc12
inactive: Potency [20] | Potency [2] | outcome [4] | outcome [6] | outcome [16] | outcome [17] | outcome [7] | outcome [8] | outcome [9] | outcome [10] | outcome [12] | outcome [13] | outcome [14] | outcome [19] | Potency [15] | Potency [18]

CCCCCCCCCCOc1cc2c(=O)c(C(=O)OCC)c[nH]c2cc1OCC
inactive: Potency [1] | Potency [2] | Potency [3] | outcome [4] | outcome [6] | outcome [16] | outcome [17] | outcome [7] | outcome [8] | outcome [9] | outcome [10] | outcome [12] | outcome [13] | outcome [14] | outcome [19]

Cc1ncc([C@@H](CCCCCCc2ccc3c(n2)NCCC3)CC(=O)O)cn1
active: Potency [3] 0.0273 µM
inactive: Potency [1] | Potency [2] | outcome [4] | outcome [6] | outcome [16] | outcome [17] | outcome [7] | outcome [8] | outcome [9] | outcome [10] | outcome [11] | outcome [12] | outcome [13] | outcome [14] | outcome [19]

COc1cccc(OC)c1C(=O)N[C@@H]1C(=O)N2[C@@H]1SC(C)(C)[C@@H]2C(=O)O
inactive: Potency [1] | Potency [2] | Potency [3] | outcome [4] | Potency [5] | outcome [6] | outcome [16] | outcome [7] | outcome [8] | outcome [9] | outcome [10] | outcome [12] | outcome [13] | Potency [15] | Potency [18]

C=CC(=O)OCCCl
inactive: Potency [20] | Potency [2] | outcome [4] | Potency [5] | outcome [17] | outcome [7] | outcome [8] | outcome [10] | outcome [11] | outcome [12] | outcome [13] | outcome [14] | outcome [19]

O=C(O)CNC(=O)c1ccccc1
inactive: Potency [1] | Potency [2] | Potency [3] | outcome [4] | Potency [5] | outcome [6] | outcome [16] | outcome [17] | outcome [7] | outcome [8] | outcome [9] | outcome [10] | outcome [11] | outcome [12] | outcome [13] | outcome [14] | Potency [15]

CCCCOC(=O)CCC(C)=O
inactive: Potency [1] | Potency [2] | Potency [3] | outcome [4] | Potency [5] | outcome [6] | outcome [16] | outcome [17] | outcome [7] | outcome [8] | outcome [9] | outcome [10] | outcome [12] | outcome [13] | outcome [14] | outcome [19] | Potency [15] | Potency [18]

FB(F)F
inactive: Potency [1] | Potency [2] | Potency [3] | outcome [4] | outcome [6] | outcome [16] | outcome [17] | outcome [7] | outcome [9] | outcome [10] | outcome [12] | outcome [13] | outcome [14] | Potency [15] | Potency [18]

CC(CO)(CO)[N+](=O)[O-]
inactive: Potency [1] | Potency [2] | Potency [3] | outcome [4] | outcome [6] | outcome [16] | outcome [17] | outcome [7] | outcome [8] | outcome [9] | outcome [10] | outcome [11] | outcome [12] | outcome [13] | outcome [14] | outcome [19] | Potency [15]

CC[N+](CC)(CC(=O)Nc1c(C)cccc1C)Cc1ccccc1 (tested in a mixture with another compound)
inactive: Potency [1] | Potency [2] | Potency [3] | outcome [4] | outcome [6] | outcome [16] | outcome [17] | outcome [7] | outcome [8] | outcome [9] | outcome [10] | outcome [11] | outcome [12] | outcome [13] | outcome [19]

Reference: PubChem BioAssay (Tox21)
